# Nrf2 activator: activates Nrf2 signaling | AREc32 ARE-luciferase reporter (MCF7-derived line), luminescence, 24 h | Potency, µM (doses to about 46.1 µM), for the others: top-dose activation, actives largely listed as activators | actives 0.31% (n = 410,000) | AID 624171; further: potency means the concentration at half of the fitted maximal effect; % of control where 0% means no effect; nearly all actives have a fitted effect of over 65% in size
#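 Luciferase luminescence (Steady-Glo, 30 min at room temperature) served as the read-out of ARE activation in AREc32 cells treated with compounds for 24 hr at 37 deg C.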
# IL-2 act: activates IL-2 in a cell-based reporter assay | actives 0.065% (n = 360,000) | IL-2 activation reporter assay, cell-based qHTS; stimulated with anti-CD3/CD4/CD28 beads; in transgenic mouse T cells | activation, % (series mostly up to about 46 µM) | AID 652025; in the data active means activation above about 50%; inconclusive means mostly about 30% to 49%; further: 0% is about no effect
#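 Unstimulated transgenic mouse T cells, 750 per well, received compound and, after 60 minutes, anti-CD3/anti-CD4 bead plus anti-CD28 stimulation. EGFP and DsRed were quantified after 18 hours.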
# BRCA1 expr up: BRCA1 expression activation. MCF7-BRCA1-FFLuc reporter, luminescence, 48 h; response scale: scaled: vehicle 0%, 10 µM genistein 100%. Potency, µM (titrated, usually from 46.1 µM), for the others: at the highest dose activation, usual class: activators. actives 1.1% (n = 380,000). AID 624202; further: potency means the concentration at half of the fitted maximal effect; nearly all actives have a fitted effect of over 80% in size
#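 Activators of BRCA1 expression were detected as increased firefly luciferase luminescence in engineered MCF7 cells after 48 h compound incubation. Signals were scaled to genistein 10 microM as full activation.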
# ELG1 DNA repair: ELG1-dependent DNA repair inhibition | HEK293T ELG1-luciferase reporter, luminescence, 16 h; DNA damage induced by 5-fluorouridine | Potency, µM (series often up to 46.1 µM), inactives show top-dose activity change, negative = inhibition, actives largely listed as inhibitors | actives 2.3% (n = 330,000); further: potency means the concentration at half of the fitted maximal effect; on the % scale 0 is the no-effect control and ±100 the full control effect; nearly all actives have a fitted effect of over 55% in size
#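 HEK293T cells expressing luciferase-tagged ELG1 (2,000/well) received 5-Fluorouridine plus compound or DMSO for 16 hr at 37 °C. Luciferase was read by ONE-Glo luminescence after 30 min at room temperature.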
# Starred values were filed as active, the others as inactive; u = inconclusive; x = not tested or not shown; [ ] = another dose, or the depositor's remark. An excerpt weighted towards active compounds, which were near 3.1% of everything screened. Unless noted, the call rests on the fitted dose curve; in most records, active means well fitted curve in the direction sought with a large enough effect; inconclusive means small, poorly fitted or top-dose-only effect, or another doubt; inactive means no such curve, though single readings can be large; an effect the other way counts as inactive or inconclusive.
SMILES,Nrf2 activator,IL-2 act,BRCA1 expr up,ELG1 DNA repair
COc1cccc(OC)c1C(=O)Nc1ccc(C)cc1C(=O)c1ccccc1,0%,0,-13%,16µM*
Cc1cccnc1NC(=O)NC(=O)c1ccc(C(C)(C)C)s1,0%,0,6.3µM*,u
O=C(CCNC(=O)c1ccc([N+](=O)[O-])cc1)Nc1ccc(Cl)c(S(=O)(=O)N2CCOCC2)c1,5%,2,0%,18µM*
COc1cccc(C(=O)N(Cc2ccco2)c2ccccn2)c1,-1%,x,26%,x
COc1ccc(OC)c(NC(=O)Cn2c(=O)c3cccn3c3ccccc32)c1,6%,x,x,x
COC(=O)c1ccc2nc(-c3ccco3)c(Cc3ccccc3)n2c1,u,0,-23%,x
Cc1ccccc1C(=O)NCc1ccc2c(c1)CCN2C(=O)c1ccc(F)cc1,-1%,x,x,x
CCCCc1nc(NCCN2CCOCC2)c(C#N)c2c1COC(C)(C)C2,0%,-3,-41%,12µM*
COc1ccc(N2CCN(c3ncnc4sc(C(=O)NCC5CCCO5)c(C)c34)CC2)cc1 (centres undefined),0%,1,-17%,u
N#C/C(=C/c1ccc(Cl)cc1)c1nc(-c2ccc(Br)cc2)cs1,-1%,x,x,x
Clc1ccc(C2=NNC(=NCC3CCCO3)SC2)cc1 (centres undefined),5%,0,2.5µM*,u
Fc1ccc(/C=N/NC(=S)Nc2ccc(Cl)cc2Cl)cc1,7%,-5,-28%,-4%
Cc1cc(Cl)ccc1OCC(=O)Nc1ccccc1C(=O)N1CCOCC1,0%,-1,8%,u
NC(=O)C1CCN(C(=O)CSc2nc3ccccc3[nH]2)CC1,0%,0,5%,-1%
CC(C)Oc1ccc(Nc2ncnc3ccccc23)cc1,0%,-3,2.5µM*,u
COc1ccccc1CN(Cc1cc2cc3c(cc2[nH]c1=O)OCCO3)Cc1nnnn1Cc1ccco1,9%,2,5%,21µM*
COc1ccc(C(=O)COC(=O)c2cccs2)cc1,5%,0,13µM*,u
Cc1ccc(C)c(NC(=O)N2CCc3ccccc3C2)c1,0%,1,3.5µM*,u
CCOC(=O)c1ccccc1NC(=O)CSc1cc(C)[nH]c(=O)n1,-1%,x,-4%,x
Cc1ccc(/C=N/NC(=O)c2cccs2)cc1[N+](=O)[O-],21%,-3,13µM*,u
CCn1c(SCC(=O)NCc2ccco2)nnc1-c1cccc(N(C)C)c1,x,x,-1%,x
O=C(Nc1cccnc1)C12CC3CC(CC(C3)C1)C2,-1%,-1,-13%,3%
O=C(NCCC1=CCCCC1)c1[nH]c(C(F)(F)F)nc1-c1ccccc1,0%,-1,0%,x
COc1ccccc1-c1c(C)nn2c(-c3ccccc3)cc(-c3ccccc3)nc12,0%,x,x,x
C[C@H](NC(=O)c1[nH]cnc1C(=O)Nc1ccc(CNC(=O)OC(C)(C)C)cc1)C(=O)OC(C)(C)C,-3%,-4,-68%,16µM*
SMILES,Nrf2 activator,IL-2 act,BRCA1 expr up,ELG1 DNA repair
Cc1nc(NCCc2ccc(S(N)(=O)=O)cc2)c2c(C)c(C)sc2n1,2%,-1,-53%,13µM*
CN(C)S(=O)(=O)c1ccc(C(=O)NCCOc2ccc(F)cc2)cc1,1%,-2,11µM*,u
COc1ccc(OC)c(/C=N/NC(=O)c2cc3c(OC)cc(OC)cc3[nH]2)c1,5%,0,-50%,21µM*
CN(C)c1ccc(/C=C/c2ccc3ccccc3[n+]2C)cc1,-2%,0,-88%,u
COC(=O)c1c(-c2ccncc2)csc1NC(=O)c1ccoc1C,3%,1,4.5µM*,u
CCOC(=O)c1c(C)[nH]c(C(=O)CN(C)CC(=O)Nc2ccccc2Cl)c1C,4%,0,-6%,u
CCOCCn1c(CN(Cc2ccccc2)Cc2ccccc2)nc2c1c(=O)n(C)c(=O)n2C,3%,-2,-38%,18µM*
COCCn1c(SCC(=O)Nc2ccc(S(=O)(=O)N(C)C)cc2)nc2ccccc21,0%,0,-28%,15µM*
CCc1cc2c(CN(C)Cc3ccccc3F)cc(=O)oc2cc1O,0%,1,-62%,-17%
O=C(Nc1ccc2ncccc2c1)c1ccccc1Br,13%,1,7.1µM*,u
Cc1ccccc1S(=O)(=O)Cc1ccc(C(=O)N2CCN(c3cccc(C)c3C)CC2)o1,-1%,-1,-96%,7.3µM*
CCCN(CCC)CCCNC(=O)c1ccc2c(Cl)c3c(nc2c1)CCC3,3%,-6,-14%,4%
Cc1ccccc1Cn1cc(S(=O)(=O)c2ccc(F)cc2)c(=O)c2cc3c(cc21)OCO3,0%,x,-13%,x
COc1cccc(CNC(=O)c2ccc(-c3nc(CS(=O)(=O)c4ccccc4)c(C)o3)cc2)c1,0%,x,x,x
CCSc1nc2n(n1)C(c1ccc(C(=O)O)cc1)C(C(=O)Nc1ccccc1C)=C(C)N2 (centres undefined),-2%,x,x,x
Cc1ccc(NC(=O)c2nc[nH]c2C(=O)NCCCCCNC(=O)OC(C)(C)C)cc1,-5%,-1,-83%,23µM*
N#CN1C2CCC1CC(O)(c1ccccc1)C2 (centres undefined),0%,0,-6%,x
CC(NC(=O)c1cc(COc2ccc(-n3cncn3)cc2)on1)c1ccc(F)cc1 (centres undefined),7%,-3,13µM*,x
COc1ccc(/C=N/NC(=O)c2ccc(Br)cc2)cc1CN1CCOCC1,1%,0,0%,-5%
CC1(C)CC(N2CCCC2)=CC(=[N+]2CCCC2)C1,-1%,-4,-44%,-8%
N/C(=N\OC(=O)COc1ccccc1)c1ccncc1,2%,0,13µM*,u
Clc1ccc2nc(-c3cccc(SC4CCCCC4)c3)c(NCc3ccccc3)n2c1,1%,-1,-31%,u
COc1ccc(/C=C2\SC(=O)N(CCNC(=O)C3CC4C=CC3C4)C2=O)cc1 (centres undefined),4%,-1,5.6µM*,u
Cc1cccc(C)c1NC(=O)CSc1cc(C(=O)c2nccn2C)c2ccccc2n1,0%,-4,-22%,15µM*
CC1C(=O)NN=C1C(=O)N/N=C\C(Br)=C\c1ccccc1 (centres undefined),11µM*,0,75%,u
SMILES,Nrf2 activator,IL-2 act,BRCA1 expr up,ELG1 DNA repair
CC(Cl)C(=O)NC(=O)NC12CC3CC(CC(C3)C1)C2 (centres undefined),3%[9.22 µM],0,-40%,u
COc1ccc(S(=O)(=O)Nc2ccc(-c3cn4ccsc4n3)cc2)cc1C,0%,x,0%,x
NC(=O)C1CCN(c2ncnc3c2c(-c2ccccc2)cn3-c2ccccc2)CC1,0%,-5,-53%,16µM*
CCCSc1nc2sc3c(c2c(=O)n1Cc1ccccc1)CC(C)(CC)OC3 (centres undefined),0%,x,x,x
CCN(CC)CCN(Cc1cc2cccc(C)c2[nH]c1=O)C(=S)Nc1ccccc1,3%,-4,-3%,u
CCCCCNC(=O)C(c1ccnc2ccccc12)n1c(=O)c(-c2cc3ccccc3[nH]2)nc2ccccc21 (centres undefined),x,0,x,x
CC(OC(=O)CNC(=O)c1ccccc1F)C(=O)Nc1nc(-c2ccccc2)cs1 (centres undefined),3%,-4,6.3µM*,u
